Measured values as given in PubChem BioAssay (Tox21).
Several values for one entry are separate records, joined by “and”; a condition that tells them apart may be missing. Equal entries are not always repeated. Results filed as inconclusive are left out. Entries that show only a call come without a potency. Some structures have more than one record in an assay (separate samples or runs), and their calls can disagree. Activity calls are given as the source filed them. Calls follow the shape of the dose curve; as a rule, active = well fitted curve in the direction sought with a large enough effect in the repeat runs; inconclusive = weak or mixed curves; inactive = no such curve, though single readings can be large; an effect the other way counts as inactive or inconclusive.

Legend:
[1] = A CellTox Green Cytotoxicity Assay to monitor cytotoxicity in HepG2 cells - 0 hour (AID 1224882); also: nearly all actives have a fitted effect of over 35% in size
How it was run: (§1)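 Cytotoxicity was tracked as dead-cell DNA fluorescence in HepG2 cells treated with test compounds at 37 C; each time-point value comes from one kinetic series spanning 0, 8, 16, 24, 32 and 40 h.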

[2] = A CellTox Green Cytotoxicity Assay to monitor cytotoxicity in HepG2 cells - 32 hour (AID 1224883); also: nearly all actives have a fitted effect of over 50% in size; also: potency is read from the fitted curve at half-maximal effect
How it was run: as §1

[3] = A CellTox Green Cytotoxicity Assay to monitor cytotoxicity in HEK293 cells - 8 hour (AID 1224884); also: nearly all actives have a fitted effect of over 35% in size; also: potency is read from the fitted curve at half-maximal effect
How it was run: (§2)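 Real-time, in one plate: 600 HEK293 cells/well with dead-cell DNA dye, pinned compound after 5 h, 37 C incubation over 40 h; viable cells give no appreciable fluorescence.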

[4] = qHTS RealTime-Glo MT Cell Viability Assay in HepG2 cells - 16 hour (AID 1224885); also: nearly all actives have a fitted effect of over 50% in size
How it was run: (§3)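 Luminescence read-out: viable HepG2 cells reduce a prosubstrate to a NanoLuc substrate, giving a signal proportional to live cell number. Reads taken at 0, 8, 16, 24, 32 and 40 h of compound exposure at 37 C.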

[5] = qHTS RealTime-Glo MT Cell Viability Assay in HEK293 cells - 8 hour (AID 1224887); also: top concentration of the series differs between compounds; nearly all actives have a fitted effect of over 50% in size
How it was run: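 Kinetic, non-lysing viability readout. Seed HEK293 (600/well) with reagent, incubate 5 h at 37 C/5% CO2, pin 23 nL compound in DMSO, incubate at 37 C, read luminescence at 0, 8, 16, 24, 32, 40 h.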

[6] = A CellTox Green Cytotoxicity Assay to monitor cytotoxicity in HEK293 cells - 16 hour (AID 1224888); also: nearly all actives have a fitted effect of over 35% in size
How it was run: as §2

[7] = qHTS RealTime-Glo MT Cell Viability Assay in HepG2 cells - 0 hour (AID 1224889); also: nearly all actives have a fitted effect of over 50% in size
How it was run: as §3

[8] = A CellTox Green Cytotoxicity Assay to monitor cytotoxicity in HepG2 cells - 8 hour (AID 1224890); also: nearly all actives have a fitted effect of over 45% in size
How it was run: as §1

[9] = qHTS assay to identify small molecule antagonists of the estrogen receptor alpha (ER-alpha) signaling pathway using the BG1 cell line in the presence of 0.1 nM 17-beta-estradiol - cell viability counter screen (AID 1259241); also: nearly all actives have a fitted effect of over 40% in size
How it was run: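 Cytotoxicity counter-screen: live-cell protease activity measured by fluorescence (30 min reagent step) in the same wells. Cells were VM7Luc4E2 with endogenous ER-alpha and ERE-driven luciferase, treated 22 hr at 37C alongside 0.1 nM 17beta-estradiol final.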

[10] = qHTS RealTime-Glo MT Cell Viability Assay in HEK293 cells - 24 hour (AID 1224886); also: nearly all actives have a fitted effect of over 50% in size; also: potency is read from the fitted curve at half-maximal effect
How it was run: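 Nonlytic real-time viability readout: viable cells convert prosubstrate to NanoLuc substrate, giving luminescence proportional to live cell number. HEK293, 600 cells/well, compound added after 5 h, continuous culture at 37 C.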

SMILES | Potency [1] | Potency [2] | Potency [3] | Potency [4] | Potency [5] | Potency [6] | Potency [7] | Potency [8] | Potency [9] | Potency [10]
CCN(CC)CCOC(=O)c1ccc(N)cc1 | inactive | inactive | inactive | inactive | inactive | inactive | inactive | inactive | inactive | –
Cc1c(N(C)CS(=O)(=O)O)c(=O)n(-c2ccccc2)n1C | inactive | inactive | inactive | inactive | inactive | inactive | inactive | inactive | inactive | inactive
CC(O)COc1ccccc1 (stereo unspecified) | inactive | inactive | inactive | inactive | inactive | inactive | inactive | inactive | inactive | inactive
CCCCOCCOCCSC#N | inactive | inactive | inactive | inactive | inactive | inactive | inactive | inactive | inactive | –
NC(=O)N/N=C/c1ccc([N+](=O)[O-])o1 | inactive | inactive | inactive | inactive | inactive | inactive | inactive | inactive | – | –
O=C(O)CN(CC(=O)O)CC(=O)O | inactive | inactive | inactive | inactive | inactive | inactive | inactive | inactive | inactive | –
NC(N)=NC(N)=NCCc1ccccc1 | inactive | inactive | inactive | inactive | inactive | inactive | inactive | inactive | inactive | –
CC(C)Cc1ccc(C(C)C(=O)O)cc1 (stereo unspecified) | inactive | inactive | inactive | inactive | inactive | inactive | inactive | inactive | inactive | inactive
CC(=O)/C=C/C1=C(C)CCCC1(C)C | inactive | inactive | inactive | inactive | inactive | inactive | inactive | inactive | inactive | inactive
c1ccc2[nH]c(-c3cscn3)nc2c1 | inactive | inactive | inactive | inactive | inactive | inactive | inactive | inactive | inactive | inactive
Cc1cnc(NC(=O)C2=C(O)c3ccccc3S(=O)(=O)N2C)s1 | inactive | inactive | inactive | inactive | inactive | inactive | inactive | inactive | inactive | inactive
CCCCOCCOCCOC(C)=O | inactive | inactive | inactive | inactive | inactive | inactive | inactive | inactive | inactive | inactive
COc1ccc(O)cc1 | inactive | inactive | inactive | inactive | inactive | inactive | inactive | inactive | inactive | inactive
CCCCCCCCOc1ccc(C(=O)c2ccccc2)c(O)c1 | inactive | inactive | inactive | inactive | inactive | inactive | inactive | inactive | inactive | inactive
C=CCOC(=O)CC(C)C | inactive | inactive | inactive | inactive | inactive | inactive | inactive | inactive | inactive | inactive
CCOCCO | inactive | inactive | inactive | inactive | inactive | inactive | inactive | inactive | inactive | inactive
CC(C)CC(C)CC(O)CC(C)C (stereo unspecified) | inactive | inactive | inactive | inactive | inactive | inactive | inactive | inactive | inactive | –
C#C[C@]1(O)CC[C@H]2[C@@H]3CCC4=CC(=O)CC[C@@H]4[C@H]3CC[C@@]21CC | inactive | inactive and 43.6 µM (active) | – | inactive | inactive | inactive | inactive | inactive | inactive | 43.6 µM (active) and inactive
CCCCC/C(C=O)=C\c1ccccc1 | inactive | inactive | inactive | inactive | inactive | inactive | inactive | inactive | inactive | –
C=C(C)C(N)=O | inactive | inactive | inactive | inactive | inactive | inactive | inactive | inactive | inactive | inactive
O=C1OC(c2ccc(O)cc2)(c2ccc(O)cc2)c2ccccc21 | inactive | inactive | inactive | inactive | inactive | inactive | inactive | inactive | inactive | inactive

SMILES | Potency [1] | Potency [2] | Potency [3] | Potency [4] | Potency [5] | Potency [6] | Potency [7] | Potency [8] | Potency [9] | Potency [10]
N[C@@H](Cc1c[nH]c2ccc(O)cc12)C(=O)O | inactive | inactive | inactive | inactive | inactive | inactive | inactive | inactive | inactive | –
CCc1cc(C(N)=S)ccn1 | inactive | inactive | inactive | inactive | inactive | inactive | inactive | inactive | inactive | –
CN/C(=C\[N+](=O)[O-])NCCSCc1ccc(CN(C)C)o1 | inactive | inactive | inactive | inactive | inactive | inactive | inactive | inactive | inactive | –
CC(=O)Oc1ccccc1C(=O)O | inactive | inactive | inactive | inactive | inactive | inactive | inactive | inactive | inactive | inactive
COc1ccccc1O | inactive | inactive | inactive | inactive | inactive | inactive | inactive | inactive | inactive | –
O=c1c(-c2ccc(O)cc2)coc2cc(O)cc(O)c12 | inactive | inactive | inactive | inactive | – | inactive | inactive | inactive | inactive | –
COc1ccccc1NC(=O)CC(C)=O | inactive | inactive | inactive | inactive | inactive | inactive | inactive | inactive | inactive | inactive
COC1=CC(=O)C[C@@H](C)[C@]12Oc1c(Cl)c(OC)cc(OC)c1C2=O | inactive | 34.4 µM (active) | 24.3 µM (active) and inactive | inactive | inactive | inactive | inactive | inactive | inactive | inactive
C1CNCCN1 | inactive | inactive | inactive | inactive | inactive | inactive | inactive | inactive | inactive | –
C#C[C@]1(O)CC[C@H]2[C@@H]3CCc4cc(O)ccc4[C@H]3CC[C@@]21C | inactive | – | inactive | inactive | inactive | inactive | inactive | inactive | inactive | 19.5 µM (active)
CC(=O)c1ccc(S(=O)(=O)NC(=O)NC2CCCCC2)cc1 | inactive | inactive | – | inactive | inactive | inactive | inactive | inactive | inactive | –
CC1=C(/C=C/C(C)=C/C=C/C(C)=C/C(=O)O)C(C)(C)CCC1 | inactive | inactive | – | inactive | inactive | inactive | inactive | inactive | inactive | inactive
O=C(O)Cc1cccc2ccccc12 | inactive | inactive | – | inactive | inactive | inactive | inactive | inactive | inactive | inactive
COCC(C)N (stereo unspecified) | inactive | – | inactive | inactive | inactive | inactive | inactive | inactive | inactive | inactive
NC(=O)c1ccc([N+](=O)[O-])cc1Cl | inactive | inactive | – | inactive | inactive | inactive | inactive | inactive | inactive | –
Cn1cnc2c1c(=O)[nH]c(=O)n2C | inactive | inactive | – | inactive | inactive | inactive | inactive | inactive | inactive | –
Cc1cccc2ccccc12 | inactive | inactive | – | inactive | inactive | inactive | inactive | inactive | inactive | inactive
CCn1cc(C(=O)O)c(=O)c2ccc(C)nc21 | inactive | inactive | – | inactive | inactive | inactive | inactive | inactive | inactive | –
NCCNc1cccc2ccccc12 | inactive | 53.6 µM (active) and inactive | – | inactive | inactive | inactive | inactive | inactive | inactive | –
CC(C)(C)NCC(O)c1ccc(O)c(CO)c1 (stereo unspecified) | inactive | – | inactive | inactive | inactive | inactive | inactive | inactive | inactive | inactive
Cc1ccc(O)c(-n2nc3ccccc3n2)c1 | inactive | inactive | – | inactive | inactive | inactive | inactive | inactive | inactive | –
